Our source for the growth values is PubChem BioAssay (NCI).

Experiment in all cases: NCI-60 one-dose screen, 48 h (100 = growth as untreated, 0 = no growth, -100 = all killed)
Holding throughout (conditions): 10 µM unless noted

Test [1] concerns T-47D breast.
Test [2] deals with MDA-MB-435 melanoma.
In test [3] the test system is SW-620 colon.
The test system of test [4] is MCF7 breast.
In test [5] the test system is HCT-116 colon.
Test [6] deals with HCC-2998 colon.
Test [7] deals with KM12 colon.
For test [8], the system named is BT-549 breast.

The structures appear in SMILES notation. Compounds without any hit were thinned out: in the full panel of roughly 83,000, 20% have a hit.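 Negative percent growth values reflect cell death: -40 means 40% of the cells present at the start died, and -100 means all died.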 Values without a mark were called inactive. Active and inactive are the calls of the source. Rule for the calls: active = growth percent below 10; inactive = the rest.

On to `Oc1ccc2ccccc2c1N=Nc1nccs1`, for which the growth in test [1] was 15.5%; in test [2] it was 35.3%; in test [3] it was 24.7%; in test [4], 17.1%; in test [5], -20.8% (active); in test [6] it was -5.47% (active). The growth in test [7] is 25%.

In the case of `Cc1oc2c(C)c3oc(=O)cc(C)c3cc2c1CCl`, the growth was 53.9% in test [1]; 63.4% in test [2]; 76.7% in test [3]; 49% in test [4]; 71.1% in test [5]; 98.8% in test [6]. Also, the growth in test [7] is 90.1%.

On to `CC1(C)N=c2cc3c(cc2N1c1ccc(Cl)cc1)=Nc1ccccc1N3c1ccc(Cl)cc1`, for which the growth in test [1] was 25.1%; in test [2], 77.9%; in test [3], 53.5%; in test [4] it was 28.9%; in test [5], -41.3% (active); in test [6], 36.9%. Besides, the growth in test [7] is 77%.

In the case of `CC(C)(C)c1ccc(O)c(Br)c1`, the growth in test [1] was 103%; in test [2], 92.1%; in test [3], 92.4%; in test [5] it was 93.2%; in test [6], 98%; in test [7], 104%.

Regarding `Cc1cc(N/N=C/c2ccccn2)nc2ccccc12`, the growth is 24.1% in test [1]; 29.6% in test [2]; 18.5% in test [3]; 14% in test [4]; 17.6% in test [5]; 24.7% in test [6]. Also, the growth in test [7] is 24.5%.

In the case of `Cc1ccc(NC2=CC(=O)C(=O)c3ccccc32)cc1`, the growth in test [8] was -41.1% (active); in test [2], -80.5% (active); in test [3] it was -19.6% (active); in test [4], -57.4% (active); in test [5] it was -26.9% (active); in test [6], 28.4%. In addition, the growth in test [7] is 22.1%.

Consider `O=C(/C(Cl)=N/O)c1ccc(-c2ccccc2)cc1`, for which the growth in test [8] was 94.7%; in test [2], 114%; in test [3], 110%; in test [4], 89.5%; in test [5], 113%; in test [6], 105%. Besides, the growth in test [7] is 108%.

Consider `CCCCCCN(CCCCCC)CCCNc1nccc2ccccc12`, for which the growth was 39.7% in test [8]; 0.549% (active) in test [2]; 6.78% (active) in test [3]; -28% (active) in test [4]; 8.24% (active) in test [5]; -59.4% (active) in test [6]. In addition, the growth in test [7] was 9.96% (active).

With `COc1ccc2nc3cc(Cl)ccc3c(NCCCCCN3CCCCC3)c2c1`, the growth in test [8] was 19%; in test [2], -92% (active); in test [3] it was -27.4% (active); in test [4] it was -33.5% (active); in test [5] it was -61.5% (active); in test [6], -76.7% (active). Besides, the growth in test [7] was -12.8% (active).

`COc1cc(/C=C2\SC(=S)N(/C=C/c3nc4ccccc4[nH]c3=O)C2=O)cc(OC)c1OC`: the growth in test [8] is 80.8%; in test [2] it was 81.9%; in test [3] it was 91.2%; in test [4], 82.1%; in test [5], 78.8%; in test [6] it was 87.5%. Moreover, in test [7], the growth was 90.4%.

Consider `O=C/C=C/c1ccc([N+](=O)[O-])cc1`, for which the growth in test [8] is 116%; in test [2] it was 108%; in test [3] it was 106%; in test [4] it was 90.3%; in test [5], 80.6%; in test [6] it was 95.8%. For the same compound, in test [7], the growth was 101%.

With `Oc1ccc2ccccc2c1N=Nc1ccccn1`, the growth in test [1] is 12.7%; in test [2], 49.9%; in test [4] it was 0.0702% (active); in test [5], 1.41% (active); in test [6] it was 45.2%; in test [7], 34.4%.

Regarding `OC(c1cc(-c2ccc(Cl)cc2)nc2c(Cl)cccc12)C1CCCCN1` (stereo not given), the growth was 73.6% in test [8]; -78.8% (active) in test [2]; -86.2% (active) in test [3]; -88.7% (active) in test [4]; -28.8% (active) in test [5]; -68.9% (active) in test [6]. Further, in test [7], the growth was -89% (active).

`Nc1nc(-c2ccccc2)nc(N)c1N=O`: the growth in test [8] is 56.3%; in test [2], 46.7%; in test [3], 1.65% (active); in test [4], 33%; in test [5] it was 51.6%; in test [6], 103%. In addition, the growth in test [7] was 58.8%.

Turning to `Nc1nc2ncc(CNc3ccc(C(=O)NC(CCC(=O)NC(CCC(=O)NC(CCC(=O)NC(CCC(=O)NC(CCC(=O)O)C(=O)O)C(=O)O)C(=O)O)C(=O)O)C(=O)O)cc3)nc2c(=O)[nH]1` (stereo not given), the growth in test [8] is 106%; in test [2], 111%; in test [3], 105%; in test [4], 98.7%; in test [5], 103%; in test [6] it was 117%. For the same compound, in test [7], the growth was 101%.

For the compound `O=C(Cc1nc2cc(Cl)c(Cl)cc2nc1CC(=O)c1cccnc1)c1cccnc1`, the growth in test [8] is 2.99% (active); in test [2], 75.9%; in test [3], 90.3%; in test [4], 29.6%; in test [5], 52.7%; in test [6] it was 115%. Further, the growth in test [7] is 85.9%.

With `CCCCCCCCCCCC[n+]1ccc2ccccc2c1`, the growth is -73.4% (active) in test [8]; -69.6% (active) in test [2]; -30% (active) in test [3]; -10.3% (active) in test [4]; -74.7% (active) in test [5]; -84.7% (active) in test [6]. For the same compound, the growth in test [7] is -89.2% (active).

`CC1CC(C)(C)OB(OC(C)CC(C)(C)OB2OC(C)CC(C)(C)O2)O1` (stereo not given): the growth in test [8] is 77.7%; in test [2], 107%; in test [3], 117%; in test [4], 96.6%; in test [5], 99.9%; in test [6], 93.3%. Also, in test [7], the growth is 101%.

Regarding `N#C/C(=N\Nc1ccc(Cl)cc1)C(=O)C1CC1`, the growth was 40.2% in test [8]; 41% in test [2]; 63.1% in test [3]; 51.7% in test [4]; 63.9% in test [5]; 72.1% in test [6]. Besides, the growth in test [7] was 56.2%.

In the case of `CN(C)c1ccc2cc3c(cc2c1)Oc1ccccc1N3.[Cl][Zn][Cl]`, the growth in test [8] was 105%; in test [2] it was 6.73% (active); in test [3], 11.8%; in test [4], 3.32% (active); in test [5], 8.67% (active); in test [6], 103%. Also, the growth in test [7] is 79.6%.

For `O=C(OC12CC3CC(CC(C3)C1)C2)c1ccc(NCc2cc(O)ccc2O)cc1`, the growth in test [8] is -81.6% (active); in test [2] it was -46% (active); in test [3], -53.8% (active); in test [4], 6.06% (active); in test [5] it was -82.9% (active); in test [6], -73.6% (active). Moreover, the growth in test [7] was -60.7% (active).

For the compound `CCCOS(=O)(=O)c1ccccc1`, the growth in test [8] was 129%; in test [2], 101%; in test [3] it was 101%; in test [4], 111%; in test [5], 107%; in test [6], 102%. The growth in test [7] is 103%.

As to `CC(C)N=C(N)/N=C(\N)Nc1ccc2ccc3ccccc3c2c1`, the growth in test [1] is -67.8% (active); in test [2] it was -93.7% (active); in test [4] it was -90.5% (active); in test [5] it was 3.26% (active); in test [6], -90.9% (active); in test [7], -82.2% (active).

With `Cn1c(-c2ccccc2)c(/C=C/C2=[N+](C)c3ccccc3C2(C)C)c2ccccc21`, the growth was 22.1% in test [8]; 2.09% (active) in test [2]; 14.3% in test [3]; 4.58% (active) in test [4]; 9.76% (active) in test [5]; 27% in test [6]. In addition, in test [7], the growth was -22.8% (active).
